# The other results are listed elsewhere or left out. Records with an inconclusive call do not appear. The source made the active and inactive calls.
# Columns and labels:
# [1] = biological target: Solute carrier family 12 member 5 (Homo sapiens) (UniProt Q9H2X9); assay: KCC2 modulators in sodium-free buffer, confirmation, cell-based, HEK293 KCC2, thallium flux, secondary assay (AID 1713); conditions: FluoZin2 fluorescence, at 10 µM, stronger effect = higher value
# PubChem AID 1714 = conditions: HEK293-KCC2 + bumetanide/ouabain, thallium flux FluoZin2; at 10 µM; stronger effect = higher value
# [2] = thallium flux modulation in parental HEK cells, confirmation, counter-screen for KCC2 modulator project, cell-based, counterscreen 1 (AID 1716;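 active means thallium flux rate significantly above the same plate's solvent-only control wells, beyond their mean plus 3 SD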); conditions: HEK293 parental cells, thallium flux FluoZin2, ouabain; at 10 µM; baseline-ratio fluorescence slope, 10–20 s after thallium
# [3] = biological target: Solute carrier family 12 member 5 (Homo sapiens) (UniProt Q9H2X9); assay: KCC2 inhibitors and activators, ouabain retest, confirmation, HEK-KCC2 cells (AID 1717;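 active means thallium flux slope beyond 3 SD from same-plate DMSO control mean in most replicates, usually higher, sometimes lower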;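 further: slope of initial-normalized fluorescence between seconds 10 and 20 after thallium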); conditions: HEK293-KCC2, thallium flux FluoZin2 fluorescence, at 10 µM, bidirectional: low = inhibitor, high = activator
# [4] = native HEK Tl+ uptake effects, second counter-screen – HEK cells, counterscreen 2, counter-screen for KCC2 modulator project, confirmation (AID 1718;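 active means thallium flux slope above the same plate's solvent-control mean plus 3 SD in both duplicate wells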;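 further: run without ouabain in cells lacking the KCC2 cotransporter; slope of fluorescence scaled to its starting value between 10 and 20 s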); conditions: HEK293 parental, thallium flux FluoZin-2 fluorescence slope; at 10 µM
# [5] = biological target: Solute carrier family 12 member 5 (Homo sapiens) (UniProt Q9H2X9); assay: KCC2 modulators without ouabain present, confirmation, cell-based, HEK293 KCC2, thallium flux, FluoZin2, secondary assay 2 (AID 1715;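 active means thallium flux slope more than 3 SD above or below the plate's solvent-only control mean, mostly below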;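 further: raw slope with 0.1% DMSO as baseline and bumetanide as block control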); conditions: HEK293-KCC2, thallium flux FluoZin2 fluorescence; at 10 µM; actives lie on both sides; F/F0 rise rate, 10–20 s post-thallium
# [6] = inhibitors of TNFa-induced NFkB p65 translocation, primary screen, imaging, HUVEC, MLSMR starter and 10KST1 sets (AID 438;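 active means inhibition above 20% together with a positive visual image hit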;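 further: compound added about 3h40 before a 20 min TNFalpha stimulation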;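 on inhibition: signal is the nuclear over cytoplasmic p65 intensity ratio per well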); conditions: HUVEC TNFa-induced p65 nuclear translocation; cell count: measured here: nuclei count (cytotoxicity indicator), at 2.08 µM; inhibition: at 2 µM, stronger effect = higher value, 0% TNFa-plus-vehicle, 100% no-TNFa wells
# [7] = inhibitors of mutant huntingtin aggregation, primary screen, imaging, exon1htt(103Q)mCFP cells, high-content imaging (AID 483;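 active means visual image review flags a hit and inhibition of aggregation exceeds 20%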;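 further: compound exposure lasted 3 days before fixation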;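 on nuclei count: percent of the per-plate median nuclei count of sample wells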); conditions: exon1htt(103Q)mCFP cell line, aggregate imaging, at 2 µM; inhibition of aggregation: stronger effect = higher value; nuclei count: measured here: cell count, toxicity
# [8] = inhibitors of E-selectin induction by TNFa, primary screen, imaging, HUVEC, immunofluorescence, MLSMR starter and 10KST1 sets (AID 487;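 active means visually confirmed hit in the image check and inhibition above 20%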;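 on inhibition: signal is fraction of cell area covered by stained E-selectin grains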;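 on nuclei count: 100% = median nuclei count of all wells on the same plate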); conditions: HUVEC TNFalpha-induced E-selectin immunofluorescence imaging, at 2 µM; inhibition: stronger effect = higher value; nuclei count: measured here: cell number, toxicity
# [9] = biological target: Voltage-gated potassium channel subunit beta-2 (Rattus norvegicus) (UniProt P62483); assay: KvBeta enzyme negative modulators, primary screen, biochemical, NADPH fluorescence (AID 622;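 active means fluorescence slope higher than the sample average by over 3 SD, cut at about -0.22 in these data, passing the limit was not always enough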;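 further: slope of raw intensity against log time taken from 70 to 1610 s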); conditions: recombinant KvBeta, 4-cyanobenzaldehyde reduction, at 10 µM, stronger effect = higher value
# Voltage-gated potassium channel subunit beta-2 (Rattus norvegicus), sequence (P62483 whole entry, looked up): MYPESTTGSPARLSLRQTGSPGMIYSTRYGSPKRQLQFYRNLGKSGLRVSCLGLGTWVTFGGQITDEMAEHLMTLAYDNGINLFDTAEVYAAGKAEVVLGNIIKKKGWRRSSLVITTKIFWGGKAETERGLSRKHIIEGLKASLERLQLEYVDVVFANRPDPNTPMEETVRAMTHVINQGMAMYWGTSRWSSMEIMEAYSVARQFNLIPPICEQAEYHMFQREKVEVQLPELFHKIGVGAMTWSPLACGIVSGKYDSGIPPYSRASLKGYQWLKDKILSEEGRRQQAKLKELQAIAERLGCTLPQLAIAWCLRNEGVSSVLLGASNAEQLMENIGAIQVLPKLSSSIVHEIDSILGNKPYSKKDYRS
# [10] = biological target: Voltage-gated potassium channel subunit beta-2 (Rattus norvegicus) (UniProt P62483); assay: KvBeta positive modulators, primary screen, biochemical, NADPH fluorescence (AID 623;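 active means NADPH fluorescence slope more negative than the mean of all samples by about 3 SD, 99.7% confidence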;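 further: fluorescence intensity change per second fitted from 20 to 320 s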); conditions: Recombinant KvBeta, NADPH fluorescence decrease slope, 10 min; at 10 µM; stronger effect = lower value
# [11] = biological target: Alpha-2C adrenergic receptor (Homo sapiens) (UniProt P18825); assay: modulators of alpha2C/GIRK thallium flux, primary screen, cell-based, HEK293 alpha2C/GIRK1/2 (AID 624;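 active means fluorescence slope after compound addition differing from the mean of all screened samples at 99.7% confidence, in either direction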;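 further: slope of fluorescence ratio to pre-addition baseline per second over 15 to 24 s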); conditions: thallium flux BTC fluorescence, at 10 µM, actives lie on both sides
# Alpha-2C adrenergic receptor (Homo sapiens), sequence (P18825 whole entry, looked up): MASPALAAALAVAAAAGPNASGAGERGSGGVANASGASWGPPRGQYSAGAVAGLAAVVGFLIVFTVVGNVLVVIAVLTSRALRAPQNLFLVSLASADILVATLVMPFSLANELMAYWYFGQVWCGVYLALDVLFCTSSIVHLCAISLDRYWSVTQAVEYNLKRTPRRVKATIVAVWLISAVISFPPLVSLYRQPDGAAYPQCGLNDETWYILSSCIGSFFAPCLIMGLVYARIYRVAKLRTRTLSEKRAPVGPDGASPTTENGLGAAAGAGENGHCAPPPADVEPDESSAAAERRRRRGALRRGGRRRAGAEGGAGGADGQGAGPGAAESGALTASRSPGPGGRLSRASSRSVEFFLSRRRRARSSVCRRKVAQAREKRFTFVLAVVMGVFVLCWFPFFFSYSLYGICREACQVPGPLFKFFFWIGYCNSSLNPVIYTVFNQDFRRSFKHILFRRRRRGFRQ
# [12] = inhibitors of larval lipid processing in zebrafish, primary screen, whole organism, PED6 fluorescence, gall bladder and intestine (AID 686;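 active means a full or partial loss of lipid-probe fluorescence in the fish gall bladder, intestine or both, judged by eye; inactive means no fluorescence loss, or compound toxic to the fish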;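 further: larvae 5 to 7 days old with five fish per well; signal comes from phospholipase A2 cleavage of quenched PED6 carried via bile; overnight exposure to compound and PED6 before scoring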); conditions: Zebrafish larvae PED6 lipid processing, fluorescence scoring; screened at 20 µM (by protocol)
# [13] = inhibitors of Sendai virus-induced IRF3 signaling, primary screen, TLR/RLR signaling modifier project, cell-based, Sendai virus stimulus, luciferase, 10K MLSCN set (AID 602276;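 active means inhibition at or above 50% at 10 µM; inactive means inhibition below 50%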;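 further: firefly luciferase from ISG56 promoter only with Renilla not read in this screen; 0% = Sendai virus plus DMSO and 100% = medium plus DMSO without virus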); conditions: HEK293 RL24 IRF3 luciferase reporter, at 10 µM, stronger effect = higher value
# [14] = inhibitors of poly I:C-induced TLR3 signaling, primary screen, cell-based, poly I:C stimulus, luciferase, 10K MLSCN set (AID 602277;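 active means inhibition of the reporter signal at or above 50%; inactive means inhibition below 50%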); conditions: HEK293-TLR3 RL24 IRF3 luciferase reporter, at 10 µM, stronger effect = higher value
# Solute carrier family 12 member 5 (Homo sapiens), sequence (Q9H2X9 whole entry, looked up): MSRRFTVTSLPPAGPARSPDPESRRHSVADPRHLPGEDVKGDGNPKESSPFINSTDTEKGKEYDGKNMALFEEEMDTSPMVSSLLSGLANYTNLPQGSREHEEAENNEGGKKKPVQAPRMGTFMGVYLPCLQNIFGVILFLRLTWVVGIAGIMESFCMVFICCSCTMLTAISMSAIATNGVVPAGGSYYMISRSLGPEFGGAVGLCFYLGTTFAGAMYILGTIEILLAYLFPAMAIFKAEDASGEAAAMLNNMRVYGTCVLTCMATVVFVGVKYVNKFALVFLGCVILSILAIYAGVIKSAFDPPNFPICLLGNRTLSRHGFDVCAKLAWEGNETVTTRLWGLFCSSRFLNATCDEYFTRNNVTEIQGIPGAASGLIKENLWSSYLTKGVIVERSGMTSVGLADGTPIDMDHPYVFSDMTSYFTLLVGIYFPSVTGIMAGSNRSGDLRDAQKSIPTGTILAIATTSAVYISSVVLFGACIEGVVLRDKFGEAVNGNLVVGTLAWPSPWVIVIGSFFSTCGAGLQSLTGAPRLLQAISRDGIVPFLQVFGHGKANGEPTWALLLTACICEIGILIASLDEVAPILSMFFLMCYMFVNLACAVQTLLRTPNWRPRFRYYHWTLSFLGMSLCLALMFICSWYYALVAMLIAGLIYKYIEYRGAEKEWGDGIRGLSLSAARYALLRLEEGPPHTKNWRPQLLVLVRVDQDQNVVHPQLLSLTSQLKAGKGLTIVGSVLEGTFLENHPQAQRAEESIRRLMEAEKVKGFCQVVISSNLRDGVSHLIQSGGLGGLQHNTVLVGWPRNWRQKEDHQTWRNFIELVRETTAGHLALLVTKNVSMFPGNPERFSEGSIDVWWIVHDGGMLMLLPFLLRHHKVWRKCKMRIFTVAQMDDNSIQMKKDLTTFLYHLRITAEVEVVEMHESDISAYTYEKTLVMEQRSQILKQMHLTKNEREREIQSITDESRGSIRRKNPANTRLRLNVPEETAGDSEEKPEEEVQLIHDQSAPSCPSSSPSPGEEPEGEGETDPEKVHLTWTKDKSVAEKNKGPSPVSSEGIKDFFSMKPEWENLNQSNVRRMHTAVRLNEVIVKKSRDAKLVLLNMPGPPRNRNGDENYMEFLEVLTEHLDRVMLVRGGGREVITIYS
structure (smiles),measurement,setting,value
Cc1cc(C)c2cc(CN(Cc3cccs3)Cc3nnnn3CC3CCCO3)c(=O)[nH]c2c1 (stereo not given),normalised thallium flux (F/F0 slope),[1],0.0146 (inactive)
same,normalized thallium flux,PubChem AID 1714,0.0043 (inactive)
same,thallium flux rate (normalised fluorescence),[2],0.00572 (active)
same,"raw Tl+ flux slope (below DMSO = inhibition, above = activation)",[3],0.0137 (active)
same,thallium flux slope,[4],0.00821 (inactive)
Cc1ccccc1NC(=S)NNC(=O)c1cccc(Br)c1,normalised thallium flux (F/F0 slope),[1],0.0117 (inactive)
same,normalized thallium flux,PubChem AID 1714,0.028 (active)
same,normalized thallium flux,[5],0.0325 (inactive)
same,"raw Tl+ flux slope (below DMSO = inhibition, above = activation)",[3],0.0311 (active)
same,thallium flux slope,[4],0.0126 (inactive)
Cc1ccc(N=Cc2c(O)n(-c3nccs3)c(=O)c3ccccc23)c(C)c1,normalised thallium flux (F/F0 slope),[1],0.000176 (active)
same,normalized thallium flux,PubChem AID 1714,-0.00484 (active)
same,normalized thallium flux,[5],0.0195 (active)
same,"raw Tl+ flux slope (below DMSO = inhibition, above = activation)",[3],0.0222 (active)
same,thallium flux slope,[4],0.00674 (active)
Cc1c(C(=O)NC(=S)NCc2cccnc2)oc2ccccc12,normalised thallium flux (F/F0 slope),[1],0.025 (active)
same,normalized thallium flux,PubChem AID 1714,0.0479 (active)
same,thallium flux rate (normalised fluorescence),[2],0.028 (active)
same,"raw Tl+ flux slope (below DMSO = inhibition, above = activation)",[3],0.0308 (active)
same,thallium flux slope,[4],0.0284 (active)
CCCCC(CC)CNC(=O)C(=O)C1C(=O)Nc2ccccc21 (stereo not given),normalised thallium flux (F/F0 slope),[1],0.0112 (inactive)
same,normalized thallium flux,PubChem AID 1714,0.0356 (active)
same,normalized thallium flux,[5],0.0322 (inactive)
same,"raw Tl+ flux slope (below DMSO = inhibition, above = activation)",[3],0.0309 (active)
same,thallium flux slope,[4],0.0126 (inactive)
Cc1ccc(C)c(NC(=S)NNC(=S)Nc2ccc(C(C)C)cc2)c1,normalised thallium flux (F/F0 slope),[1],0.0145 (inactive)
same,normalized thallium flux,PubChem AID 1714,0.00979 (active)
same,thallium flux rate (normalised fluorescence),[2],0.0112 (active)
same,"raw Tl+ flux slope (below DMSO = inhibition, above = activation)",[3],0.0152 (active)
same,thallium flux slope,[4],0.0121 (inactive)
COCCn1c(C)cc(C(=O)CSc2ncnc3sc4c(c23)CCC4)c1C,normalised thallium flux (F/F0 slope),[1],0.0102 (inactive)
same,normalized thallium flux,PubChem AID 1714,0.013 (active)
same,normalized thallium flux,[5],0.0342 (inactive)
same,thallium flux slope,[4],0.0112 (inactive)
O=C(c1cc(-c2ccc(O)cc2)on1)N1CCCc2ccccc21,normalised thallium flux (F/F0 slope),[1],0.00967 (inactive)
same,normalized thallium flux,PubChem AID 1714,0.00639 (inactive)
same,thallium flux rate (normalised fluorescence),[2],0.00346 (inactive)
same,"raw Tl+ flux slope (below DMSO = inhibition, above = activation)",[3],0.0175 (active)
same,thallium flux slope,[4],0.0111 (inactive)
O=C(Nc1ccc2oc(-c3ccccc3F)nc2c1)c1ccco1,normalised thallium flux (F/F0 slope),[1],0.0157 (inactive)
same,normalized thallium flux,PubChem AID 1714,0.00477 (inactive)
same,thallium flux rate (normalised fluorescence),[2],0.00696 (inactive)
same,"raw Tl+ flux slope (below DMSO = inhibition, above = activation)",[3],0.0137 (inactive)
same,thallium flux slope,[4],0.00945 (inactive)
COc1ccc(Cl)cc1C(=O)NNC(=S)NC(=O)/C=C/c1ccco1,normalised thallium flux (F/F0 slope),[1],0.0165 (inactive)
same,normalized thallium flux,PubChem AID 1714,0.0479 (active)
same,thallium flux rate (normalised fluorescence),[2],0.0367 (active)
same,"raw Tl+ flux slope (below DMSO = inhibition, above = activation)",[3],0.0379 (active)
same,thallium flux slope,[4],0.0335 (active)
Cc1ccc(-n2ncc3c(Nc4cccc(C(=O)O)c4)ncnc32)cc1,normalised thallium flux (F/F0 slope),[1],0.00874 (inactive)
same,normalized thallium flux,PubChem AID 1714,0.00541 (inactive)
same,normalized thallium flux,[5],0.0319 (inactive)
same,"raw Tl+ flux slope (below DMSO = inhibition, above = activation)",[3],0.0185 (inactive)
same,thallium flux slope,[4],0.0099 (inactive)
COc1ccccc1N1CCN(C(=O)CSc2ncnc3c2cnn3-c2ccc(C)c(C)c2)CC1,normalised thallium flux (F/F0 slope),[1],0.00591 (inactive)
same,normalized thallium flux,PubChem AID 1714,0.00504 (inactive)
same,normalized thallium flux,[5],0.029 (inactive)
same,"raw Tl+ flux slope (below DMSO = inhibition, above = activation)",[3],0.0176 (inactive)
same,thallium flux slope,[4],0.0103 (inactive)
O=C(CSc1ccc(-c2cccs2)nn1)Nc1ccccc1F,normalised thallium flux (F/F0 slope),[1],0.00973 (inactive)
same,normalized thallium flux,PubChem AID 1714,0.00689 (inactive)
same,thallium flux rate (normalised fluorescence),[2],0.00368 (inactive)
same,"raw Tl+ flux slope (below DMSO = inhibition, above = activation)",[3],0.017 (active)
same,thallium flux slope,[4],0.0107 (inactive)
CCCCn1c(SCC(=O)NCC2CCCO2)nc2ccc(N3CCOCC3)cc2c1=O (stereo not given),normalised thallium flux (F/F0 slope),[1],0.0177 (inactive)
same,normalized thallium flux,PubChem AID 1714,0.0198 (active)
same,thallium flux rate (normalised fluorescence),[2],0.0094 (active)
same,"raw Tl+ flux slope (below DMSO = inhibition, above = activation)",[3],0.0187 (active)
same,thallium flux slope,[4],0.013 (active)
Oc1c(Cl)cc(Cl)c(Cl)c1Cc1c(O)c(Cl)cc(Cl)c1Cl,normalised thallium flux (F/F0 slope),[1],0.0104 (inactive)
same,normalized thallium flux,PubChem AID 1714,0.0366 (active)
same,normalized thallium flux,[5],0.0364 (inactive)
same,thallium flux slope,[4],0.0102 (inactive)
O=C(Nc1ccn(Cc2ccccc2)n1)c1cccc(F)c1,normalised thallium flux (F/F0 slope),[1],0.00622 (inactive)
same,normalized thallium flux,PubChem AID 1714,0.00499 (inactive)
same,thallium flux rate (normalised fluorescence),[2],0.00698 (inactive)
same,"raw Tl+ flux slope (below DMSO = inhibition, above = activation)",[3],0.017 (active)
same,thallium flux slope,[4],0.00931 (inactive)
CS(=O)(=O)N(CC(=O)N1CCN(c2ccc(F)cc2)CC1)C1CCCCC1,normalised thallium flux (F/F0 slope),[1],0.00629 (inactive)
same,normalized thallium flux,PubChem AID 1714,0.00489 (inactive)
same,thallium flux rate (normalised fluorescence),[2],0.00762 (inactive)
same,"raw Tl+ flux slope (below DMSO = inhibition, above = activation)",[3],0.0176 (active)
same,thallium flux slope,[4],0.0102 (inactive)
COc1ccccc1-n1cnc2cc(NS(=O)(=O)c3ccccc3)ccc21,cell count,[6],720
same,inhibition,[6],-12.5% (inactive)
same,inhibition of aggregation,[7],1.2% (inactive)
same,nuclei count,[7],90.2%
same,inhibition,[8],-14.6% (inactive)
same,nuclei count,[8],108%
same,fluorescence slope,[9],-0.46 (inactive)
same,NADPH fluorescence slope,[10],-1.9e-05 (inactive)
same,slope,[11],0.00351 (inactive)
same,outcome,[12],inactive
same,normalised thallium flux (F/F0 slope),[1],0.00507 (inactive)
same,normalized thallium flux,PubChem AID 1714,0.00527 (inactive)
same,normalized thallium flux,[5],0.0252 (active)
same,thallium flux rate (normalised fluorescence),[2],0.0068 (inactive)
same,thallium flux slope,[4],0.00966 (inactive)
same,inhibition,[13],-18.8% (inactive)
same,inhibition,[14],98.4% (active)
COC(=O)c1sc(NC(=S)NC(=O)c2ccc(C)cc2)nc1C,normalised thallium flux (F/F0 slope),[1],0.0256 (active)
same,normalized thallium flux,PubChem AID 1714,0.104 (active)
same,thallium flux rate (normalised fluorescence),[2],0.0618 (active)
same,"raw Tl+ flux slope (below DMSO = inhibition, above = activation)",[3],0.0617 (active)
same,thallium flux slope,[4],0.0234 (active)
Cc1ccc(NCc2n[nH]c(=S)n2-c2ccccc2)cc1Cl,normalised thallium flux (F/F0 slope),[1],0.00768 (inactive)
same,normalized thallium flux,PubChem AID 1714,0.0747 (active)
same,normalized thallium flux,[5],0.0302 (inactive)
same,thallium flux rate (normalised fluorescence),[2],0.00846 (active)
same,thallium flux slope,[4],0.00946 (inactive)
Cc1cc(C(=O)NNC(=S)Nc2ccccc2C)cs1,normalised thallium flux (F/F0 slope),[1],0.00983 (inactive)
same,normalized thallium flux,PubChem AID 1714,0.0117 (active)
same,normalized thallium flux,[5],0.0323 (inactive)
same,"raw Tl+ flux slope (below DMSO = inhibition, above = activation)",[3],0.0239 (inactive)
same,thallium flux slope,[4],0.0109 (inactive)
